PubChem BioAssay AID449762 (Southern Research Specialized Biocontainment Screening …, 2010)
Among all 330,000 compounds or so, about 1,900 (0.58%) were called active. Roughly 4% stayed inconclusive and do not appear here. Not all results are given here. Entries with a potency or affinity are not part of this list. Unmarked numbers belong to inactive results. No stated cut-off is given here; in the data, inconclusive means inhibition above about 70% without an active follow-up result; inactive means below that.

Test: M. tuberculosis growth inhibition, HTS (AID 449762);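 further: bacterial growth assessed after seven days of incubation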
Settings: M. tuberculosis H37Rv growth inhibition, 7H9 media; at 25 µM; hits give high values

SMILES	inhibition
Cn1c(=O)c2c(nc(NCC3CCCO3)n2C)n(C)c1=O (stereo not given)	-5.47%
Cc1ccc(C(=O)c2coc3ccc(O)cc23)cc1	2.44%
C[C@@H](NC(=O)[C@@H]1Cc2ccccc2CN1)C(=O)Nc1ccc2c(c1)OCCO2	8.26%
Cc1[nH]c2ccc(OC(F)(F)F)cc2c1CCNCc1cccc([N+](=O)[O-])c1	62.9%
COc1ccc(CNCCc2c(C)[nH]c3ccc(OC(F)(F)F)cc23)c(OC)c1	35.2%
C(=NC12CN3CN(CN(C3)C1)C2)c1ccc2c(c1)OCO2	-3.64%
COC(=O)C1=C(c2ccc(F)cc2OCc2ccccc2)C[C@@H]2CC[C@H]1N2C(=O)NCc1ccc(F)cc1	-5.1%
CC(Sc1nc(-c2ccccc2)nc2c1COC(C)(C)C2)C(=O)N1CCOCC1 (stereo not given)	-20.2%
O=c1oc(-c2cccs2)nc2ccccc12	-3.68%
O=c1c2cnn(-c3ccccc3)c2nc(-c2cccs2)n1-c1ccc(Br)cc1	1.78%
Cc1ccc(-n2c(C)cc(/C=N/NC(=O)c3ccc(CN4CCOCC4)cc3)c2C)cc1	-0.81%
COc1cc(NC(=O)Cn2cnc(S(=O)(=O)N3CCOCC3)c2)cc(OC)c1OC	-1.58%
O=C1C(O)=C(O)C(=O)c2ccccc21	-1.99%
O=C1c2ccccc2-c2cccnc21	-8.77%
CCC1CCCCN1C(=S)NCc1ccccc1 (stereo not given)	-0.48%
CN(C)CCOc1cc(Cl)cc(Cl)c1	10%
Cc1nc2c(C(=O)N3CCN(c4ccccn4)CC3)cnn2c(C)c1Cc1cccc(Cl)c1	48.5%
Cc1ccc(C(=O)N/C(=C\c2ccco2)C(=O)NCc2cccnc2)cc1	-2.29%
O=C(NCc1cccnc1)/C(=C/c1ccc(-c2cccc(C(F)(F)F)c2)o1)NC(=O)c1ccccc1	11.6%
CCOC(=O)N1CCN(C(=O)CSc2ccc(C(=O)OC)cc2[N+](=O)[O-])CC1	-7.7%
Clc1ccccc1Cc1noc(CN2CCN(Cc3ccccn3)CC2)n1	2.36%
CC(C)(C)c1ccc(C(=O)NC2CCS(=O)(=O)C2)cc1 (stereo not given)	1.38%
Cc1ccc(C(c2c(C)nn(-c3ccccc3)c2N)c2c(C)nn(-c3ccccc3)c2N)cc1	23.1%
Cc1nn(-c2ccccc2)c(N)c1C(c1ccccc1)c1c(C)nn(-c2ccccc2)c1N	5.62%
COc1ccc(OC)c(C(=O)COC(=O)CNC(=O)c2ccccc2)c1	-2.57%
